Compound activity from PubChem.
In the library only some 28% were active in any assay of this set; here they are far more common.
CYP2C9 activ = human CYP2C9 activators, primary screen, biochemical, luminescence; AID 1024, 2008; 96,000 compounds, 1.4% hits; activation factor at 5 µM; recombinant CYP2C9, luciferin-H conversion; active compounds read high; factor 1 = untreated enzyme, 0 = blocked;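 active means activation factor of 2 or more for CYP2C9 at a 5 µM dose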;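 further: 0 = sulfaphenazole-blocked wells and 1 = vehicle-only wells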
CYP2C9 inhib = blockers of cytochrome P450 2C9 activity – biochemical, luminescence, ADME assay, primary screen; P11712; AID 777, 2007; 96,000 compounds, 20% hits; inhibition, % at 5 µM; CYP2C9 Supersomes, luciferin-H conversion;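 active means blocking of liver enzyme CYP2C9 beyond about 50% at 5 µM, limit read from the data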
CYP2C19 inhib = blockers of cytochrome P450 2C19 activity – biochemical, luminescence, ADME assay, primary screen | CYP2C19 Supersomes, luciferin-H EGE luminescence, 30 min | inhibition, % at 5 µM | 96,000 compounds, 21% hits | AID 778, 2007;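 active means CYP2C19 inhibition above a set limit at 5 µM in the primary screen, cut at about 50% in these data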;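 further: plate controls were negative control wells for no effect and 2.5 mM tranylcypromine positive control for full effect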
Target sequence (P33261 whole entry, looked up): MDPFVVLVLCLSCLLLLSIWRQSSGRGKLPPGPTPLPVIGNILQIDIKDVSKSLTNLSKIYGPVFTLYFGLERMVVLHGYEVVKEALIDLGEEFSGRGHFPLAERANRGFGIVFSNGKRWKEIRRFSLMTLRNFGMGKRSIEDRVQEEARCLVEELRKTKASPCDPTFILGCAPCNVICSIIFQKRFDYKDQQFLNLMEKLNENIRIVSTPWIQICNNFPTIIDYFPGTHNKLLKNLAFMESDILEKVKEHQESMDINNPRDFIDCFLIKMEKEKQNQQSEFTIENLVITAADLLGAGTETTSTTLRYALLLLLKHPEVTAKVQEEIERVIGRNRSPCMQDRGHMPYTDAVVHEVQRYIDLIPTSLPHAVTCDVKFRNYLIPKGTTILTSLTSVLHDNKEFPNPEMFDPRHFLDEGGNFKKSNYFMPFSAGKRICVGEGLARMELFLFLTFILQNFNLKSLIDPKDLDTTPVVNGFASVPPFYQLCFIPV
CYP2C19 activ = human CYP2C19 activators, primary screen, biochemical, luminescence; Cytochrome P450 2C19 (Homo sapiens), P33261; recombinant CYP2C19, luciferin-H EGE luminescence; active compounds read high; 0 = fully inhibited enzyme, 1 = untreated enzyme; activation factor at 5 µM; 96,000 tested, under 10 active;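 active means activation factor of at least 2 at 5 µM in the primary screen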;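 further: 0 = wells with 2.5 mM tranylcypromine and 1 = vehicle-only wells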
Pyk2 oligo antag = antagonists of Pyk2 self-association, primary screen, Q293 cells, FERM NanoBiT luminescence, HTS; Protein-tyrosine kinase 2-beta (Homo sapiens), Q14289; active compounds read low; 99,000 compounds, 0.83% hits; z-score (the deposit names both 25 µM and 10 µM);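 active means Z-score of -3 or lower, scaled per plate to the spread of control and sample wells; inactive means z-score above -3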;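 further: negative z-score means lost luminescence so less FERM oligomerization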
The depositor's hits bear a star; x = not tested or not shown.

SMILES	CYP2C9 activ	CYP2C9 inhib	CYP2C19 inhib	CYP2C19 activ	Pyk2 oligo antag
O=C(COc1ccc(Cl)cc1)NCc1nnc(SCC(=O)Nc2ccccc2)o1	2*	-96.1	17.1	0.8	-0.43
Cc1ccc(NC(=O)c2oc3c(c2C)C(=O)CC(C)(C)C3)cc1	0.9	11.1	76.8*	0.2	1.2
CCCn1c2ccccc2c2nnc(SCC(=O)Nc3ncccn3)nc21	0.4	60.0*	51.6*	0.5	1.13
COC(=O)C1=C(C)N(Cc2ccc(C)cc2)C(=O)/C1=C\c1ccc(O)c(OC)c1	0.1	92.3*	51.5*	0.5	0.48
COc1ccc(-n2c(SCC#N)nc3ccccc3c2=O)cc1	0.3	68.1*	11.4	0.9	-0.78
CCC(Sc1nncn1C)C(=O)Nc1ccccc1OC (stereo not drawn)	1.2	-24.3	-18.6	1.2	0.33
Cc1ccc(S(=O)(=O)NCCOC(=O)Nc2sc(=S)n(C)c2C)cc1	1	-3.1	72.8*	0.3	0.62
CC12CCC(C(=O)NCc3ccc4c(c3)OCO4)(C(=O)C1=O)C2(C)C (stereo not drawn)	0.7	30.2	56.4*	0.4	0.21
Cc1ccnc(SCCn2c(N3CCN(c4ccccc4)CC3)nc3c2c(=O)[nH]c(=O)n3C)n1	1.4	-38.7	43.8	0.6	x
Cc1ccc(N(CC(=O)NCc2ccncc2)S(C)(=O)=O)cc1	x	x	x	x	-0.02
N=c1ccccn1CC(O)COc1ccccc1 (stereo not drawn)	1.1	-7.2	4.1	1	0
COc1ccc(C2SCC(=O)N2c2c(C)n(C)n(-c3ccccc3)c2=O)cc1OC (stereo not drawn)	0.9	12.3	10.1	0.9	0.25
CC(C)(C)OC(=O)N[C@@H](Cc1ccccc1)c1nnc(SCC(=O)c2ccc(Cl)cc2)o1	0.4	61.4*	60.8*	0.4	0.51
CN(C)S(=O)(=O)c1ccc2[nH]cc(/C=C/c3nc4ccccc4c(=O)n3-c3ccccc3)c2c1	0.3	69.4*	70.0*	0.3	-1.41
CC(C)(C)NC(=O)Cn1cc(C#N)c2cc(Br)ccc21	0.8	21.0	87.6*	0.1	-0.63
CCOC(=O)N1CCC(N2CC34C=CC(O3)C(C(=O)O)C4C2=O)CC1 (stereo not drawn)	1.2	-17.7	-3.5	1	x
O=c1[nH]cnc2cc(Cl)ccc12	0.9	5.2	-6.0	1.1	-1.06
CN(C(=O)c1cnc(N2CCN(c3ncccn3)CC2)c2ccccc12)c1ccc(Cl)cc1	0.3	69.6*	88.1*	0.1	-2.6
S=C(Nc1ccccc1)N1CCN(C2CCCCC2)CC1	0.8	15.9	47.7	0.5	0.48
CCOC(=O)Nc1nc2ccccc2s1	0.7	29.2	-10.4	1.1	0.11
CN(C)CCCNS(=O)(=O)c1ccc(Oc2ncc(C(F)(F)F)cc2Cl)cc1	1	-2.7	9.3	0.9	1.4
N#CCCCn1c(-c2ccccc2)noc1=O	1.2	-18.2	22.0	0.8	1.91
CCC(CO)[n+]1c(C)cc(/C=C2\Sc3ccccc3N2Cc2ccccc2)cc1C (stereo not drawn)	x	x	x	x	0.11
Clc1ccccc1C(c1nnnn1Cc1ccco1)N1CCN(Cc2ccco2)CC1 (stereo not drawn)	0.8	16.7	96.5*	0	0.5
CC(C)c1ccc(N(CC(=O)Nc2ccc(S(=O)(=O)N3CCOCC3)cc2)S(C)(=O)=O)cc1	0.1	90.1*	72.8*	0.3	-1.31
SMILES	CYP2C9 activ	CYP2C9 inhib	CYP2C19 inhib	CYP2C19 activ	Pyk2 oligo antag
COC(=O)c1c(NC(=O)c2ccccc2)sc(C(=O)c2ccccc2)c1C	0.7	29.6	12.8	0.9	0.02
Cc1cc2c(c(C)nn2-c2ccccc2)c(=O)o1	0.6	38.9	56.1*	0.4	0.05
CNc1sc(C(=O)c2ccccc2F)c(N)c1-c1nc2ccccc2s1	0.2	84.3*	88.8*	0.1	-0.08
O=C(NCCCN1CCOCC1)c1ccc(CS(=O)(=O)Cc2ccc(Cl)cc2)o1	1	1.7	-4.0	1	-0.31
COc1ccc(-c2nc(-c3ccncc3)no2)cc1OC	0.4	59.5*	88.2*	0.1	0.08
CCOC(=O)Cc1nnc(NC(=O)CSc2nnc3c4ccccc4n(C)c3n2)s1	0.1	91.5*	95.8*	0	-0.07
CCN(CC)C(=O)Cn1cnc2sc(C(=O)N3CCN(c4ccc(OC)cc4)CC3)c(C)c2c1=O	0.5	45.3	3.5	1	0.76
CC(C)(C)OC(=O)NCCCCCc1nnc(SCC(=O)Nc2cccc(Cl)c2)o1	0.1	89.8*	93.0*	0.1	-0.21
CC(=O)c1ccc(OC(=O)N(c2ccccc2)c2ccccc2)cc1	0.3	69.8*	55.6*	0.4	0.12
O=C(Cc1ccccc1)NCCCN1CCN(CCCNC(=O)Cc2ccccc2)CC1	1.1	-11.0	-15.2	1.2	-0.05
COC(=O)CC1SC(=O)NC1=Nc1ccc(OC)cc1 (stereo not drawn)	0.8	18.4	40.1	0.6	-0.6
Cc1ccnc(NS(=O)(=O)c2ccc(NC(=O)C34CC5CC(C)(CC(C)(C5)C3)C4)cc2)n1	0.4	58.4*	-1.2	1	-0.23
Cc1ccc(-n2c(N)c(C(=O)NCc3ccco3)sc2=S)cc1	0.5	45.2	11.2	0.9	-0.3
Cc1cc(C(=O)OCC(=O)NCCCN2CCCC2=O)c2ccccc2n1	1	-4.1	0.1	1	1.48
COCCn1c(C)cc(C2=NNC(=Nc3ccccc3F)SC2)c1C	0.6	38.4	53.0*	0.5	0.14
CCOC(=O)c1c(-c2ccsc2)csc1N	0.8	24.1	62.6*	0.4	0.73
Cc1ccc(-c2nc3ncccc3o2)cc1NC(=O)c1cc2ccccc2o1	0.6	43.5	19.5	0.8	-0.83
COc1ccc(C(=O)Nc2ncc3c(n2)CC(c2ccco2)CC3=O)cc1 (stereo not drawn)	0.9	12.0	5.8	0.9	0.15
CCOC(=O)c1c(NC(=O)CN2CCOCC2)sc(C(=O)NC)c1C	0.6	39.0	36.7	0.6	-0.62
Cn1c(NC(=O)C(C)(C)Oc2ccc(Cl)cc2)cc(=O)n(C)c1=O	0.8	25.0	97.9*	0	x
Cc1ccc(N(CC(=O)NCc2cccs2)S(=O)(=O)c2cccs2)cc1	0.3	74.3*	95.9*	0	-1.94
O=C(NC(NC(=S)Nc1cccc(C(=O)O)c1)C(Cl)(Cl)Cl)OCc1ccccc1 (stereo not drawn)	x	x	x	x	-0.01
CC(C)(C)NC(=O)NC(=O)COC(=O)COc1ccc2c(c1)CCC2	0.8	24.9	50.0*	0.5	0.64
Cc1onc(-c2ccccc2Cl)c1C(=O)N1CCN(C(=O)c2ccco2)CC1	0.8	16.4	11.5	0.9	-0.28
COc1ccc2c(c1)c1nnc(SCC(=O)N3C(C)CCCC3C)nc1n2C (stereo not drawn)	0.3	65.5*	48.9	0.5	-0.96
O=C(Nc1cccc(OC(F)(F)F)c1)c1ccc(Br)o1	0.8	15.6	88.6*	0.1	-1.08
O=c1cc(/C=C/c2ccccc2)oc2ccccc12	0.2	78.6*	61.6*	0.4	0.95
COc1ccc(Cl)cc1NS(=O)(=O)c1ccc(OC)c(OC)c1	x	x	x	x	-0.57
Cc1nc2c(C(=O)N3CCOCC3)cnn2c(C)c1Cc1cccc(Cl)c1	0.8	23.7	30.8	0.7	x
